Where “and” joins values, the source holds several entries; their conditions need not be identical. Identical values can stand only once. For some assays here: Potency and affinity values are given separately. Calls of active or inactive are those of the source. Unless noted, the rule behind the calls is not given here.
Assays:
[1] = antimalarial activity against Dd2 strain (AID 2302;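 active = growth inhibition above 50% at the single 2 µM test dose, taken to imply half-maximal potency below 2 µM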;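 note: 0% = DMSO untreated growth and 100% = chloroquine plus artemisinin killed control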); conditions: P. falciparum Dd2 in RBCs, LDH growth readout, 72 h; at 2 µM; stronger effect = higher value
[2] = human hepatoma cell viability loss – ATP luminescence, cytotoxicity control for P. falciparum antimalarial project, primary screen (AID 2303;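 active = inhibition above 50%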;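 note: 0% = DMSO wells and 100% = digitonin-killed cells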); conditions: HepG2 viability, 24-48 h, at 10 µM, stronger effect = higher value
[3] = target: L-lactate dehydrogenase (Plasmodium falciparum (isolate CDC / Honduras)) (UniProt Q27743); assay: PfLDH activity inhibition – cell lysate, 3D7 strain, counter-screen for P. falciparum growth inhibition project (AID 2304);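 note: 0% = vehicle and 100% = reference inhibitor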; conditions: P. falciparum 3D7 crude extract, LDH APAD/NBT absorbance; at 2 µM; stronger effect = higher value
Sequence of L-lactate dehydrogenase (Plasmodium falciparum (isolate CDC / Honduras)) (Q27743 whole entry, looked up): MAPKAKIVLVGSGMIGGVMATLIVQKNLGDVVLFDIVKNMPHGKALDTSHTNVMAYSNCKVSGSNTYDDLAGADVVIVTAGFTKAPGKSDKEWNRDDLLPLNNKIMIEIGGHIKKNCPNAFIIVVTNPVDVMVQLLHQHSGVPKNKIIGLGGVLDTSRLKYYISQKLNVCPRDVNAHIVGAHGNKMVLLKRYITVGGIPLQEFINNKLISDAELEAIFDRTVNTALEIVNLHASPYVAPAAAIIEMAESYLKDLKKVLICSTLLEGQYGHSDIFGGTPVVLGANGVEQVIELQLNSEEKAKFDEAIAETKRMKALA

[4] = inhibition of 3D7 malaria parasite growth – strain 3D7 (AID 2306);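 note: 0% = DMSO wells and 100% = chloroquine plus artemisinin control wells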; conditions: P. falciparum 3D7 erythrocytic growth, LDH absorbance, 72 h; at 2 µM; stronger effect = higher value
[5] = target: Calcium-dependent protein kinase 1 (Plasmodium falciparum (isolate 3D7)) (UniProt P62344); assay: PfCDPK1 kinase inhibitors, biochemical, TCAMS library (AID 1159585; cut-off not given, nearly all actives have IC50 up to about 0.98 µM;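 note: inhibitors leave more ATP so luminescence rises with inhibition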); conditions: recombinant PfCDPK1, Kinase-Glo ATP depletion luminescence
Sequence of Calcium-dependent protein kinase 1 (Plasmodium falciparum (isolate 3D7)) (P62344 whole entry, looked up): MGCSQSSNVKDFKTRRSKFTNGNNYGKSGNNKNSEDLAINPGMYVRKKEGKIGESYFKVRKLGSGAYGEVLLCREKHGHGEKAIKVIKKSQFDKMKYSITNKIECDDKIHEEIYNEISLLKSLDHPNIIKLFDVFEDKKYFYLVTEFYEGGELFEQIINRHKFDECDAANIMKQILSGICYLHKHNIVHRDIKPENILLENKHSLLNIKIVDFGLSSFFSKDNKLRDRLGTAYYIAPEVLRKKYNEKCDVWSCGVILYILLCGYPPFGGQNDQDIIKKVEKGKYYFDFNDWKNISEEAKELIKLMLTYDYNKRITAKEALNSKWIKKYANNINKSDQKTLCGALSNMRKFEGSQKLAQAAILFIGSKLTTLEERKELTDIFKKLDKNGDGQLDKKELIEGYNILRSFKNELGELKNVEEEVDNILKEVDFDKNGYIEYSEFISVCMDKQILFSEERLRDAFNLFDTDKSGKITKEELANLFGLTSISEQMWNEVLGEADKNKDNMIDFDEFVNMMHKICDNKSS

[6] = target: Plasmodium falciparum protein kinase 6 (PK6, PF3D7_1337100) (UniProt Q8IDW1); assay: PfPK6 kinase inhibitors, biochemical, TCAMS library (AID 1159586); conditions: recombinant PfPK6, Kinase-Glo ATP depletion luminescence
Sequence of Plasmodium falciparum protein kinase 6 (PK6, PF3D7_1337100) (Q8IDW1 1-305): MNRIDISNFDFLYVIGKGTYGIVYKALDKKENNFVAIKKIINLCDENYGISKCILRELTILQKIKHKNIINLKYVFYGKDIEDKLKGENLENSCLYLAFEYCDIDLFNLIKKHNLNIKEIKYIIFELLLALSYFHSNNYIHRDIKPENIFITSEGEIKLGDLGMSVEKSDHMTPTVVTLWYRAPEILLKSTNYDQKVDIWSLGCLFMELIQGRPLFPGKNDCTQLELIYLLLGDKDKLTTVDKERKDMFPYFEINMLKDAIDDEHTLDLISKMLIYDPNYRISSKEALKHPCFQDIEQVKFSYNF

[7] = target: Protein kinase 7 (PK7), Plasmodium falciparum 3D7 (PF3D7_0213400) (UniProt Q7YTF7); assay: inhibition of Plasmodium PK7 catalytic activity – biochemical, TCAMS antimalarial set, Kinase-Glo luminescence (AID 1159587); conditions: recombinant PfPK7, Kinase-Glo ATP depletion luminescence
Sequence of Protein kinase 7 (PK7), Plasmodium falciparum 3D7 (PF3D7_0213400) (Q7YTF7 1-343): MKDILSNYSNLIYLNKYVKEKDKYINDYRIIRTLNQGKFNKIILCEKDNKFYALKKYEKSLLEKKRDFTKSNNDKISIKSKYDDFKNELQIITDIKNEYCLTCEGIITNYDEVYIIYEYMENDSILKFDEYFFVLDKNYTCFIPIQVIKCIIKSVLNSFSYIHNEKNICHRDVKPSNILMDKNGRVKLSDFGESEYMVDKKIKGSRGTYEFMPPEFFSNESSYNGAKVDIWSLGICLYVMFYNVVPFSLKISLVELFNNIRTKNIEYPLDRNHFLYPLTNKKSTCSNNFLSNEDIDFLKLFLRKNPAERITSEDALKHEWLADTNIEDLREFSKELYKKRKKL

[8] = target: Calcium-dependent protein kinase 4 (Plasmodium falciparum (isolate 3D7)) (UniProt Q8IBS5); assay: PfCDPK4 kinase inhibitors, biochemical, TCAMS library (AID 1159588; cut-off not given, nearly all actives have IC50 up to about 0.91 µM); conditions: recombinant PfCDPK4, Kinase-Glo ATP depletion luminescence
Sequence of Calcium-dependent protein kinase 4 (Plasmodium falciparum (isolate 3D7)) (Q8IBS5 whole entry, looked up): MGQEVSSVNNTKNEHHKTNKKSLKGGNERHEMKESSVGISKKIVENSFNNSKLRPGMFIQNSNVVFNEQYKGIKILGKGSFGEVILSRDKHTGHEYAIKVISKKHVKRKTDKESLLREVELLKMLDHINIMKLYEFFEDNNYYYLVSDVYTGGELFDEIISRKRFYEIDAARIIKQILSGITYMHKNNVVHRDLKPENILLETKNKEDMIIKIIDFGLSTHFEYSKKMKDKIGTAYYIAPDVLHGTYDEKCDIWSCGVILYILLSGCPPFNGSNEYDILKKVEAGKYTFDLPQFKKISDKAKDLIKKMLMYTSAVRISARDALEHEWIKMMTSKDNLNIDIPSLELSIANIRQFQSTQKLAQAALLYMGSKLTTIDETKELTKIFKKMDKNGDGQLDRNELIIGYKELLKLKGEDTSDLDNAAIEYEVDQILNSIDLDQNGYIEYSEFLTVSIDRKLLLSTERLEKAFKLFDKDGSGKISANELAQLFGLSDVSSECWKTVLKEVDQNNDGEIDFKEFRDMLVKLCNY

[9] = P. berghei load reduction in hepatocytes – cell-based, HepG2, luciferase luminescence, HepG2 viability, primary screen (AID 624349; in the data active = parasite load remaining mostly below about 12%, no sharp cut-off; inactive = mostly above about 10%;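 note: 100% = mean of DMSO negative control wells on the same plate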); conditions: P. berghei liver stage in HepG2, luciferase luminescence, concentration not given here; parasite load remaining: stronger effect = lower value; viability: measured here: HepG2 viability without parasites
[10] = signal quenchers or enhancers, Cy5 substrate/SSB – biochemical, NIH Clinical Collection, E. coli SSB, artefact control for HCV NS3 helicase inhibitor project (AID 743268); conditions: Cy5-oligo bound E. coli SSB, fluorescence interference
[11] = tested on: Hepatitis C virus NS3 helicase; assay: blockers of NS3h binding to DNA – biochemical, fluorescence polarization, NIH Clinical Collection, primary screen (AID 743270); conditions: NS3 helicase binding to Cy5-dT15 DNA, stronger effect = higher value, concentration not given here
[12] = target: Single-stranded DNA-binding protein (Escherichia coli (strain K12)) (UniProt P0AGE0); assay: SSB-ssDNA binding inhibitors – biochemical, fluorescence polarization, NIH Clinical Collection, counter-screen for HCV NS3 helicase inhibitor project (AID 743271; in the data active = inhibition above about 28%); conditions: E. coli SSB-DNA binding, stronger effect = higher value, concentration not given here
[13] = compounds distorting NS3 helicase fluorescence signal – biochemical, NIH Clinical Collection, artefact control for HCV NS3 helicase inhibitor project (AID 743272); conditions: fluorescence interference counterscreen, HCV NS3 helicase assay; stronger effect = lower value;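 note: HCV NS3 helicase with a Cy5 labelled single stranded DNA probe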
[14] = tested on: Neuropilin-2 / VEGF-C interaction (human); assay: small molecules blocking Neuropilin-2/VEGF-C interaction – biochemical, microplate binding format, z-score (AID 743281); conditions: microplate NRP2/VEGF-C binding assay; stronger effect = lower value
[15] = modulation of C. elegans fzo-1 (AID 1259413);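 note: fzo-1 mutant C. elegans worms in liquid wells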; conditions: C. elegans fzo-1 modulator screen, mean read-out; stronger effect = higher value
[16] = tested on: Aerobactin synthetase IucA (Klebsiella pneumoniae); assay: inhibition of K. pneumoniae IucA enzyme – biochemical, Tocris library, absorbance (AID 1345561); conditions: purified IucA enzyme assay, absorbance (OD) read-out; stronger effect = lower value;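 tested at 8 µM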;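 note: 100% = enzyme without compound and 0% = no enzyme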
[17] = viability loss with induced miR-34 in A549 – imaging, A549 dox-inducible miR-34, nuclei and caspase counts, primary screen (AID 1347080;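 active = compounds whose cell count with miR-34 switched on is under 0.7 times the count with it off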); conditions: A549 miR-34 inducible, Hoechst nuclei count, 48 h
[18] = galactose survival enhancers in mitochondrial complex I cybrids – cell-based, galactose medium, ATP luminescence, primary screen (AID 1645843;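 active = z-score of at least 1.8 in each of two replicates, scored against plate mean and spread of sample wells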;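 note: positive z means more ATP and so rescue of galactose-driven cybrid death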); conditions: complex I mutant cybrid cells, 72 h, stronger effect = higher value
F380Y = assay: BK channel mutant inhibitors and activators – cell-based, U2OS BacMam, thallium flux, beta subunits, selectivity assay, profiling panel (AID 1259406;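 active = thallium flux through the channel raised or lowered by more than 3 SD from vehicle-only wells, actives on both sides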;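 note: initial slope of Thallos dye fluorescence rise after thallium is added; log ratio against the mean of 0.3% DMSO vehicle wells on the same plate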); conditions: U2OS BacMam BK variants, at 30 µM
F380Y/beta1 = assay: as above; conditions: U2OS BacMam BK variants, at 30 µM
F380Y/beta2Delta = assay: as above; conditions: U2OS BacMam BK variants, at 30 µM
F380Y/beta4 = assay: as above; conditions: U2OS BacMam BK variants, at 30 µM
[19] = target: Calcium-activated potassium channel subunit alpha-1 (Homo sapiens) + Leucine-rich repeat-containing protein 26 (Homo sapiens) (UniProt Q12791+Q2I0M4); assay: as above; conditions: U2OS BacMam BK variants, F380Y/Slo1WT/gamma1, at 30 µM
Sequence of Calcium-activated potassium channel subunit alpha-1 (Homo sapiens) + Leucine-rich repeat-containing protein 26 (Homo sapiens) (Q2I0M4 whole entry, looked up, one chain of several): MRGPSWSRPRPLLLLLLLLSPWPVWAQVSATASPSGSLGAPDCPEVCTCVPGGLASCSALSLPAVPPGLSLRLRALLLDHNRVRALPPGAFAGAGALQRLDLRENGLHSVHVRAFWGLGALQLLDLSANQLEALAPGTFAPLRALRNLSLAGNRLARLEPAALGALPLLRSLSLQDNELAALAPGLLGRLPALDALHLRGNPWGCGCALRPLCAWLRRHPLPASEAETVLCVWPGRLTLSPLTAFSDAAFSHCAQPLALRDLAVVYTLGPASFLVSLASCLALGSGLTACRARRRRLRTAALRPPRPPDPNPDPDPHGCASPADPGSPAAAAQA

R275C = assay: as above; conditions: U2OS BacMam BK variants, at 30 µM
R275C/beta1 = assay: as above; conditions: U2OS BacMam BK variants, at 30 µM
R275C/beta2Delta = assay: as above; conditions: U2OS BacMam BK variants, at 30 µM
R275C/beta4 = assay: as above; conditions: U2OS BacMam BK variants, at 30 µM
R275C/Slo1WT/beta2 = assay: as above; conditions: U2OS BacMam BK variants, at 30 µM

CCCCCCCc1cc(O)c2c3c(c(=O)oc2c1)CN(C)CC3
growth inhibition [1]: 100% (active)
inhibition [2]: -5% (inactive)
inhibition [3]: 3% (inactive)
growth inhibition [4]: 97% (active)
outcome [5]: inactive
outcome [6]: inactive
outcome [7]: inactive
outcome [8]: inactive

NCCc1ccccn1
parasite load remaining [9]: 52.1% (inactive)
viability [9]: 95.2%
fluorescence ratio [10]: 1 (inactive)
inhibition [11]: -1.19% (inactive)
inhibition [12]: -1.64% (inactive)
fluorescence ratio [13]: 1 (inactive)
z-score [14]: 1.2 (inactive)
mean signal [15]: 245 (inactive)
remaining activity [16]: 108% (inactive)
fold change ([17]; stronger effect = lower value): 1.03 (inactive)
fold change ([17]; stronger effect = lower value, cell number ratio, induced over uninduced): 1.05 (inactive)
fold change ([17]; measured here: relative caspase fold change +Dox/-Dox): 1.57 and 1.54
cell count ([17]; measured here: total cells with miR-34 induction, stronger effect = lower value): 10400 and 8860
cell count ([17]; measured here: total cells without miR-34 induction): 10100 and 8480
z-score [18]: 0.8 (inactive) and -0.145 (inactive)
log fold change Tl+ flux (F380Y): -0.0264 (inactive)
log fold change Tl+ flux (F380Y/beta1): 0.0119 (inactive)
log fold change Tl+ flux (F380Y/beta2Delta): -0.0265 (inactive)
log fold change Tl+ flux (F380Y/beta4): -0.0155 (inactive)
log fold change Tl+ flux [19]: 0.0303 (inactive)
log fold change Tl+ flux (R275C): -0.0283 (inactive)
log fold change Tl+ flux (R275C/beta1): -0.0664 (inactive)
log fold change Tl+ flux (R275C/beta2Delta): -0.0248 (inactive)
log fold change Tl+ flux (R275C/beta4): -0.0421 (inactive)
log fold change Tl+ flux (R275C/Slo1WT/beta2): -0.0103 (inactive)

CC(Cc1ccc(OC2CCCCC2)cc1)NCC(O)c1cccc(Cl)c1 (centres undefined)
growth inhibition [1]: 99% (active)
inhibition [2]: 66% (active)
inhibition [3]: -4% (inactive)
growth inhibition [4]: 99% (active)
outcome [5]: inactive
outcome [6]: inactive
outcome [7]: inactive
outcome [8]: inactive

C=CCOc1ccccc1CNCC(O)c1cccc(C(F)(F)F)c1 (centres undefined)
growth inhibition [1]: 98% (active)
inhibition [2]: 10% (inactive)
inhibition [3]: -1% (inactive)
growth inhibition [4]: 99% (active)
outcome [5]: inactive
outcome [6]: inactive
outcome [7]: inactive
outcome [8]: inactive

CC(Cc1ccc([N+](=O)[O-])cc1)NCC(O)c1cccc(C(F)(F)F)c1 (centres undefined)
growth inhibition [1]: 92% (active)
inhibition [2]: -2% (inactive)
inhibition [3]: -2% (inactive)
growth inhibition [4]: 98% (active)
outcome [5]: inactive
outcome [6]: inactive
outcome [7]: inactive
outcome [8]: inactive

COc1ccc(CC(C)NCC(O)c2cccc(Br)c2)cc1 (centres undefined)
growth inhibition [1]: 93% (active)
inhibition [2]: 10% (inactive)
inhibition [3]: -1% (inactive)
growth inhibition [4]: 99% (active)
outcome [5]: inactive
outcome [6]: inactive
outcome [7]: inactive
outcome [8]: inactive

O=C(C=Cc1ccccc1O)N1CCC(CN2CCC(c3c[nH]c4ccccc34)CC2)CC1
growth inhibition [1]: 43% (inactive)
inhibition [2]: 27% (inactive)
inhibition [3]: -1% (inactive)
growth inhibition [4]: 98% (active)
outcome [5]: inactive
outcome [6]: inactive
outcome [7]: inactive
outcome [8]: inactive

CC(Cc1ccc(OCCCCOc2ccccc2)cc1)NCCc1ccccc1Cl (centres undefined)
growth inhibition [1]: 58% (active)
inhibition [2]: 100% (active)
inhibition [3]: 1% (inactive)
growth inhibition [4]: 97% (active)
outcome [5]: inactive
outcome [6]: inactive
outcome [7]: inactive
outcome [8]: inactive

CCCCOC(C(=O)OCC1CCCN1C)(c1ccccc1)c1ccccc1 (centres undefined)
growth inhibition [1]: 2% (inactive)
inhibition [2]: 3% (inactive)
inhibition [3]: 6% (inactive)
growth inhibition [4]: 100% (active)
outcome [5]: inactive
outcome [6]: inactive
outcome [7]: inactive
outcome [8]: inactive

CN1CC(c2ccc(Cl)c(Cl)c2)OC1=N (centres undefined)
growth inhibition [1]: 3% (inactive)
inhibition [3]: 2% (inactive)
growth inhibition [4]: 99% (active)
outcome [5]: inactive
outcome [6]: inactive
outcome [7]: inactive
outcome [8]: inactive

C/C=C1/CN2CC[C@H]1C[C@H]2[C@H](O)c1ccnc2ccc(O)cc12
growth inhibition [1]: 11% (inactive)
inhibition [2]: -2% (inactive)
inhibition [3]: -3% (inactive)
growth inhibition [4]: 99% (active)
outcome [5]: inactive
outcome [6]: inactive
outcome [7]: inactive
outcome [8]: inactive
